Experimental data reported in the supplement of paper PMC6555819.

What was measured:
Test in all cases: PBM binding z-score (relative to random genomic background probes); higher = stronger binding; sequences stand for … in GC…GCGATTGACAGCGTAGAATGAAGG
[1] = test system: PPARg:RXRa DBDmut IVT, anti-RXR (DBD mutation: RXRa K156A/R161A, NR concentration 270 nM, RXRa partner concentration 90 nM)
Method in brief: (§1)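 Binding z-scores take random background probes as their reference. They come from custom Agilent 4×180K protein-binding microarrays incubated 1 h with ligand-free nuclear receptor dimers, with antibodies against each partner (one per run) detecting binding. Scanned fluorescence was regression-normalized.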

[2] = test system: PPARg:RXRa IVT, anti-PPARg (NR concentration 270 nM, RXRa partner concentration 90 nM)
Method in brief: as §1

[3] = test system: PPARg DBDmut:RXRa IVT, anti-PPARg (DBD mutation: PPARg1 K132A/R137A, NR concentration 270 nM, RXRa partner concentration 90 nM)
Method in brief: as §1

[4] = test system: PPARg DBDmut IVT, anti-PPARg (DBD mutation: PPARg1 K132A/R137A, NR concentration 270 nM)
Method in brief: as §1

[5] = test system: PPARg homodimer (NR concentration 180 nM)
Method in brief: as §1

[6] = test system: PXR:RXRa (NR concentration 270 nM, RXRa partner concentration 90 nM)
Method in brief: as §1

[7] = test system: PXR homodimer (NR concentration 270 nM)
Method in brief: as §1

[8] = test system: RARa:RXR (NR concentration 270 nM, RXRa partner concentration 90 nM)
Method in brief: as §1

[9] = test system: RARa homodimer (NR concentration 270 nM)
Method in brief: as §1

[10] = test system: RARb:RXRa (NR concentration 270 nM, RXRa partner concentration 90 nM)
Method in brief: as §1

Row | Sequence | PBM binding z-score [1] | PBM binding z-score [2] | PBM binding z-score [3] | PBM binding z-score [4] | PBM binding z-score [5] | PBM binding z-score [6] | PBM binding z-score [7] | PBM binding z-score [8] | PBM binding z-score [9] | PBM binding z-score [10]
1 | TAGCCTAGGTCAGATCGGGCCGGTATACGCTATA | 0.592 | 1.34 | -0.27 | -0.214 | 0.114 | 0.345 | -0.722 | 0.515 | -0.746 | 2.98
2 | ATATGTAGGTTAGCTGGGGTAATTCAGACTAGGC | 6.75 | 6.17 | 1.99 | 1.76 | 0.916 | 1.12 | 0.0639 | 1.44 | 0.818 | 1.02
3 | AGAACGAGGGCACGCTGAGTTGATATCAGAGTAG | 4.16 | 3.89 | 0.683 | -0.135 | 0.168 | 1.44 | 0.106 | 0.865 | -0.122 | 2.5
4 | ATCTCTAGGTAAAATTCAGTGAAAGATCGATAGA | 1.48 | 1.53 | 0.966 | 1.25 | 1.04 | -0.0781 | 0.481 | -0.157 | 1.26 | 0.336
5 | TCTATTAGTTGATTAGGGCAACCAAAACAGCGGA | 2 | 1.72 | 1.55 | 1.68 | 0.9 | 0.429 | 0.323 | 0.556 | 1.11 | 0.905
6 | TTACCAAGGTGAGCTAAGGTCGTTGATCCAACTC | 1.04 | 1.93 | -0.698 | -0.173 | 0.0568 | 4.6 | 0.308 | 2.41 | -1.25 | 1.91
7 | CCTATTAGTTGACCATAAGGGCAACAGAAGCTCG | 0.409 | 0.628 | -0.0621 | 0.417 | 1.95 | 0.896 | 0.847 | 1.15 | 1.6 | 1.42
8 | TCTAGCAGGCCAGAAGGTCACTCAAGAGGTACGG | 1.1 | 0.932 | -0.221 | -1.25 | 2.43 | 2.79 | -0.00251 | 3.63 | -0.201 | 3.28
9 | ATCTCTAAGTAAGACTCAGTTCAGTGAAGAACGC | 0.103 | 0.218 | 0.885 | 1.04 | 0.659 | 0.518 | 1.83 | 0.541 | 1.22 | 0.15
10 | GCTAGCAGGCCACTTGGGTCACTCAATGACGGGC | 1.43 | 1.32 | -1.04 | -0.967 | -0.431 | 0.269 | -0.237 | 0.575 | -0.207 | 1.34
11 | TCTAGTTGGTCACGAAGGTCACACACGACGGGTA | 2.83 | 4.36 | 1.5 | 1.16 | 3.64 | 3.95 | 1.05 | 4.14 | 2 | 4.01
12 | CCTTTTAGTTGACCATAAGGGCAACCGAAGCTCG | 0.494 | 1.26 | 0.935 | 0.61 | 1.45 | 0.87 | 0.536 | 0.957 | 1.78 | 1.86
13 | TCTCGGAGGACACGAGAGGTCAGAGCTCGACATC | 1.28 | 1.31 | -0.0103 | -0.495 | 1.51 | 3.78 | 0.385 | 3.56 | -0.143 | 3.84
14 | TAGCCTACGTCATGGGCCAGTATACCACGCGAAC | -0.818 | -0.288 | -0.41 | -0.97 | -0.836 | -0.57 | -0.465 | -0.541 | -1.11 | -0.332
15 | TCGAGTTGGTCAAAGGTCACACACTCGAAATGCG | 1.75 | 5.88 | 1.98 | 1.49 | 8.37 | 6.29 | 1.41 | 7.61 | 4 | 4.9
16 | CCTTACGGGTCACTGACAGGTTGTAGCATTTGGA | 3.45 | 3.69 | 0.239 | -0.219 | 2.3 | 3.28 | -0.0802 | 4.11 | 0.949 | 3.79
17 | TGTATTAGTTGATTAGGGCAACCGAAACAGCGGA | 0.222 | 1.62 | 1.15 | 1.19 | 1.28 | -0.072 | 0.169 | 0.311 | 1.53 | 0.862
18 | GGAACGAGGGCATTAGAGTTGATAGCATGGCGAT | 3.06 | 2.02 | -0.0353 | -0.143 | 0.508 | 3.02 | 0.854 | 0.328 | -0.0747 | 1.79
19 | GCTATTAGTTGAAAGGCCAACCGAATGATTCTCG | 0.47 | 0.355 | 0.179 | -0.242 | 0.874 | 0.178 | -0.082 | 0.627 | 0.368 | 1.56
20 | CCTATCAGGCCAGGGTCACTCAAGCATTTCGCTT | 0.0359 | 1.06 | -1.33 | -0.669 | 1.28 | 2.59 | -0.206 | 3.5 | 0.157 | 2.74
21 | AGTCAAAGTTCATCTAGGTAACGTACGATATGCT | 1.04 | 4.13 | 1.4 | 2.09 | 2.4 | 5.22 | 6.7 | 3.95 | 1.06 | 5.06
22 | TGAACGAGGTTAAAGATCAGGGAACGTGGCGTCG | 1.29 | 2.81 | 0.475 | -0.0335 | 0.615 | 1.99 | -0.0143 | 2.94 | -0.0319 | 1.95
23 | AGAAAGAGGTTAAGATCAGGGAAACAGAATACAT | 1.12 | 1.52 | 1.97 | 0.819 | 1.02 | 1.37 | 0.655 | 1.89 | 0.728 | 2.4
